The sample as a whole holds a higher share of hits than the screen did.
Dicer processing = blocks human Dicer maturation of pre-miR-21. cat-ELCCA pre-miR-21 Dicer processing, chemiluminescence; hits give high values. z-score at 25 µM. 6% of 47,000 active; in the data active = z-score above about 3, passing the limit was not always enough;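 note: plate controls were vehicle for no effect and no enzyme for full effect; higher signal means more uncleaved substrate so more Dicer inhibition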
Active calls of the source: *.

SMILES	Dicer processing
O=C(c1cnc2cc(-c3ccc(Cl)cc3)nn2c1)c1ccccc1O	-0.69
Cc1ccc(Oc2ncccc2C(=O)n2ccc(-c3cccs3)n2)cc1	-0.51
Nc1nc2c(c(=O)[nH]1)C(c1ccc3c(c1)OCO3)CC(=O)N2 (stereo not drawn)	3.46
O=C(CSc1nc2ccccc2s1)Nc1nccs1	0.82
CCCN1C(=O)C2(/C(=C(/O)c3ccc(F)cc3)C(=O)C(=O)N2CCN(C)C)c2ccccc21 (stereo not drawn)	2.28
COc1cccc(C2C(C#N)=C3N=C(N)c4ccccc4N3C3=C2C(=O)CCC3)c1OC (stereo not drawn)	-2.36
O=C(c1nn2c(c1Cl)NC(c1ccco1)CC2C(F)(F)F)N1CCCC1 (stereo not drawn)	2.42
COc1ccc(OCc2nnc(NC(=O)Nc3ccc(F)cc3)s2)cc1	1.87
COc1ccc(C(=O)/C(C#N)=C/N=S(C)(=O)c2ccc(C(F)(F)F)cn2)cc1 (stereo not drawn)	0.9
CCOC(=O)c1cc(CC)sc1NC(=S)Nc1cccc(Cl)c1	7.09*
CCOc1ccc(N2C(=O)C3C(c4ccc(C)cc4)OC4(C(=O)c5ccccc5C4=O)C3C2=O)cc1 (stereo not drawn)	3.39*
Cc1ccc(C2CC(C(F)(F)F)n3ncc(C(=O)O)c3N2)cc1 (stereo not drawn)	0.54
CN(C)c1ccc(C2N=C(N)Nc3nc4ccccc4n32)cc1 (stereo not drawn)	1.36
CSC/C(N)=N/S(=O)(=O)c1ccc(Cl)cc1	0.22
CC(C)S(=O)(=O)C/C(N)=N/OS(=O)(=O)c1ccc(Cl)cc1	-1.48
NCc1ccc(S(N)(=O)=O)cc1	-0.5
COC(=O)c1ccc(OC(=O)c2sc3ccccc3c2Cl)cc1	-0.85
Clc1ccc(OCc2noc(-c3ccoc3)n2)c(Cl)c1	0.88
Cc1cc(C)n2c(Br)c(CSc3nnnn3-c3ccccc3)nc2n1	4.24*
COC(=O)c1cnn2c(C(F)F)cc(-c3ccc(C)cc3)nc12	-1.49
O=c1[nH]c(-c2ccccc2)nc(=S)[nH]1	1.98
CN(C)NC(=O)NC(=O)c1ccc(Oc2ccc(Cl)cc2)c([N+](=O)[O-])c1	6.22
CCCc1nc(N)c(C#N)c(-c2ccccc2OC)c1CC	-0.8
CCOC(=O)c1c(NC(=O)COc2ccccc2)sc2c1CC(C)(C)OC2	1.01
CCOC(=O)c1c(OC)cccc1OC	-0.77
SMILES	Dicer processing
CSc1nc(C)nc(N/C=C2\C(=O)c3ccccc3N(C)S2(=O)=O)n1	-0.05
Cc1cc2nc(-c3cccc(N)c3C)oc2cc1C	3.03*
O=C1CCCC2=C1C(c1ccncc1)n1nc(-c3cccc(Cl)c3)nc1N2 (stereo not drawn)	-0.3
O=C(c1cc2n(n1)C(C(F)(F)F)CC(c1ccc(Br)cc1)N2)N1CCCCC1 (stereo not drawn)	1.16
CC(C)(C)C(=O)c1cn(CC(=O)N2CCCC2)c2ccccc12	1.21
Cc1onc(-c2ccccc2Cl)c1C(=O)N1CCOC(c2ccccc2)C1C (stereo not drawn)	-0.25
CC(=O)Nc1ccc(Br)cc1C(=O)c1nnc(N)s1	1.93
O=c1c(=O)n2c(nn1CN1CCCCC1)sc1ccccc12	4.14*
Cc1ccc(O)c(C2=NN3C(C2)c2ccccc2OC3c2ccncc2)c1 (stereo not drawn)	2.29
Cc1noc(-c2ccc(Cl)cc2)c1C(=O)NNC(=O)c1ccc(C(F)(F)F)cc1	3.81
CN(C)S(=O)(=O)N(CC(=O)Nc1ccccc1Sc1ccccc1)c1ccccc1	-1.68
N#Cc1c(NC(=O)c2ccc(Cl)cc2)sc2c1CCCC2	1.44
Cc1cc2nc(NC3=NCN(CCCN4CCOCC4)CN3)nc(C)c2cc1C	1.8
Cc1nn2c(C(F)(F)F)cc(-c3cccnc3)nc2c1-c1ccc(Cl)cc1	-0.72
Oc1ccc(Nc2nc(-c3ccccc3)nc3ccccc23)cc1	2.24
Cc1cc(=O)oc2cc(NS(=O)(=O)c3ccccc3)ccc12	1.36
CCN1C(=O)C2(/C(=C(/O)c3ccc(OC)cc3)C(=O)C(=O)N2CCN(C)C)c2ccccc21 (stereo not drawn)	4.29*
C[C@H]1O[C@@H](n2cc(F)c(=O)[nH]c2=O)[C@H](O)[C@@H]1O	3.06*
COc1ccc(-c2cc(-c3ccc(C)cc3)[nH]c(=S)c2C#N)cc1	0.56
C=CCn1c(CSc2nc(-c3ccccc3)cn2-c2ccc(OC)cc2OC)n[nH]c1=S	3.43*
COc1cccc2c1OC1(N3CCOCC3)CCCCC1C2C[N+](=O)[O-] (stereo not drawn)	3.59*
O=c1c(-c2cccc3ccccc23)c(C(F)(F)F)oc2cc(O)ccc12	-0.11
COc1ccc(/C(C)=N/OC(=O)c2cc(OC)c(OC)c(OC)c2)cc1CSc1ccccn1	-0.4
O=C1c2cc(S(=O)(=O)NC3CCCCC3)cc([N+](=O)[O-])c2-c2c1cc(S(=O)(=O)NC1CCCCC1)cc2[N+](=O)[O-]	1.22
CSc1cccc(N=Cc2cc(Cl)cc(Cl)c2OS(=O)(=O)c2ccc(C)cc2)c1	2.14
SMILES	Dicer processing
COc1ccc(S(=O)(=O)N2CCC(C(=O)O)CC2)cc1C(=O)O	7.46
O=C(Nc1ccc(O)cc1)c1cc2nc3c(c(C(F)(F)F)n2n1)CCc1ccccc1-3	3.22*
Cc1ccc(-c2n[nH]c(=O)c3ccccc23)cc1S(=O)(=O)NC(C)(C)C	0.82
CC1=C(C(=O)Nc2ccc(C)cn2)C(c2cccc(Br)c2)C2=C(CC(C)(C)CC2=O)N1 (stereo not drawn)	1.27
O=C(NC(CO)C(=O)O)c1cncc(Br)c1 (stereo not drawn)	0.03
COc1cc(C=Nc2ccc(S(=O)(=O)Nc3nc(C)cc(C)n3)cc2)cc(OC)c1OC	-0.04
Nc1nc(N2CCOCC2)ncc1S(=O)(=O)c1ccc(Cl)cc1	3.88*
C(=C\c1nnnn1-c1ccccc1)/NCc1ccccc1	-0.29
